Calls of active or inactive are those of the source.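 The calls were made as follows, unless noted: active = NADPH fluorescence slope more negative than the mean of all samples by about 3 SD, 99.7% confidence; inactive = the rest.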
Legend:
[1] = inhibitors of TNFa-induced NFkB p65 translocation, primary screen, imaging, HUVEC, MLSMR starter and 10KST1 sets (AID 438;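 active = inhibition above 20% together with a positive visual image hit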;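 also: compound added about 3h40 before a 20 min TNFalpha stimulation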;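 as to inhibition: signal is the nuclear over cytoplasmic p65 intensity ratio per well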); conditions: HUVEC TNFa-induced p65 nuclear translocation; cell count: measured here: nuclei count (cytotoxicity indicator), at 2.08 µM; inhibition: at 2 µM, stronger effect = higher value, 0% TNFa-plus-vehicle, 100% no-TNFa wells
[2] = reduction of polyQ htt aggregates in cells – imaging, exon1htt(103Q)mCFP cells, high-content imaging, primary screen (AID 483;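 active = visual image review flags a hit and inhibition of aggregation exceeds 20%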;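 also: compound exposure lasted 3 days before fixation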;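 as to nuclei count: percent of the per-plate median nuclei count of sample wells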); conditions: exon1htt(103Q)mCFP cell line, aggregate imaging, at 2 µM; inhibition of aggregation: stronger effect = higher value; nuclei count: measured here: cell count, toxicity
[3] = endothelial E-selectin expression blockers – imaging, HUVEC, immunofluorescence, MLSMR starter and 10KST1 sets, primary screen (AID 487;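 active = visually confirmed hit in the image check and inhibition above 20%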;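 as to inhibition: signal is fraction of cell area covered by stained E-selectin grains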;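 as to nuclei count: 100% = median nuclei count of all wells on the same plate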); conditions: HUVEC TNFalpha-induced E-selectin immunofluorescence imaging, at 2 µM; inhibition: stronger effect = higher value; nuclei count: measured here: cell number, toxicity
[4] = target: Voltage-gated potassium channel subunit beta-2 (Rattus norvegicus) (UniProt P62483); assay: inhibitors of rat Kvbeta2 reductase activity – biochemical, NADPH fluorescence, primary screen (AID 622;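 active = fluorescence slope higher than the sample average by over 3 SD, cut at about -0.22 in these data, passing the limit was not always enough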;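 also: slope of raw intensity against log time taken from 70 to 1610 s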); conditions: recombinant KvBeta, 4-cyanobenzaldehyde reduction, at 10 µM, stronger effect = higher value
[5] = target: Voltage-gated potassium channel subunit beta-2 (Rattus norvegicus) (UniProt P62483); assay: enhancers of rat Kvbeta2 NADPH turnover – biochemical, NADPH fluorescence, primary screen (AID 623); conditions: Recombinant KvBeta, NADPH fluorescence decrease slope, 10 min; at 10 µM; stronger effect = lower value;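 also: fluorescence intensity change per second fitted from 20 to 320 s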
[6] = target: Alpha-2C adrenergic receptor (Homo sapiens) (UniProt P18825); assay: compounds altering alpha2C-coupled GIRK flux – cell-based, HEK293 alpha2C/GIRK1/2, thallium flux, primary screen (AID 624;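 active = fluorescence slope after compound addition differing from the mean of all screened samples at 99.7% confidence, in either direction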;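 also: slope of fluorescence ratio to pre-addition baseline per second over 15 to 24 s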); conditions: thallium flux BTC fluorescence, at 10 µM, actives lie on both sides
[7] = blockers of RIG-like receptor reporter activation – cell-based, Sendai virus stimulus, luciferase, 10K MLSCN set, TLR/RLR signaling modifier project, primary screen (AID 602276;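 active = inhibition at or above 50% at 10 µM; inactive = inhibition below 50%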;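 also: firefly luciferase from ISG56 promoter only with Renilla not read in this screen; 0% = Sendai virus plus DMSO and 100% = medium plus DMSO without virus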); conditions: HEK293 RL24 IRF3 luciferase reporter, at 10 µM, stronger effect = higher value
[8] = TLR3 IRF3 reporter activation blockers – cell-based, poly I:C stimulus, luciferase, 10K MLSCN set, primary screen (AID 602277;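 active = inhibition of the reporter signal at or above 50%; inactive = inhibition below 50%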); conditions: HEK293-TLR3 RL24 IRF3 luciferase reporter, at 10 µM, stronger effect = higher value

Sequence of Voltage-gated potassium channel subunit beta-2 (Rattus norvegicus) (P62483 whole entry, looked up): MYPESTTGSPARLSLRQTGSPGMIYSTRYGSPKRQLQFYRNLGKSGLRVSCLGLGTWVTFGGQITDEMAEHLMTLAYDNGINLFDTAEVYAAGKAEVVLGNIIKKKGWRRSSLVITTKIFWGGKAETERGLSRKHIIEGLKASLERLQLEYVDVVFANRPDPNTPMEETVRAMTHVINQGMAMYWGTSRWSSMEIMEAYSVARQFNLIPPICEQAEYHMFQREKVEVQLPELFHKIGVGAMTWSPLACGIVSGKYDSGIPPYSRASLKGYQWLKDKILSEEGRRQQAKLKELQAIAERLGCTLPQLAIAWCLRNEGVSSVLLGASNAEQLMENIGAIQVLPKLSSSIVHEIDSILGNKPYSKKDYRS
Sequence of Alpha-2C adrenergic receptor (Homo sapiens) (P18825 whole entry, looked up): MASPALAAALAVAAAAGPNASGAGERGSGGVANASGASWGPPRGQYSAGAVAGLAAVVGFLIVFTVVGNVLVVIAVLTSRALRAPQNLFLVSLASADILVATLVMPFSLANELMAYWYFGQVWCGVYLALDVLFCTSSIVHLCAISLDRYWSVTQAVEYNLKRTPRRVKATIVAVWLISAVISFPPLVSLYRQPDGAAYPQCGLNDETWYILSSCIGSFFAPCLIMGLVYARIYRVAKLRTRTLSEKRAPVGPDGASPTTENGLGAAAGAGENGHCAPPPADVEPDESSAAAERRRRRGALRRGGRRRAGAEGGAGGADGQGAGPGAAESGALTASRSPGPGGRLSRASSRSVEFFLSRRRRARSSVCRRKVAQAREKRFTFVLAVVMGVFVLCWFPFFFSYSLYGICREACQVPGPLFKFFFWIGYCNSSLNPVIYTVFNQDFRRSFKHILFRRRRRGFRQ

Row | SMILES | cell count [1] | inhibition [1] | inhibition of aggregation [2] | nuclei count [2] [%] | inhibition [3] | nuclei count [3] [%] | fluorescence slope [4] | NADPH fluorescence slope [5] | slope [6] | inhibition [7] | inhibition [8]
1 | COCCn1c(C)c(C(=O)O)sc1=S | 279 | 3.8% (inactive) | 8.1% (inactive) | 86.9 | -4.7% (inactive) | 104 | -0.416 (inactive) | 5e-06 (inactive) | 0.00261 (inactive) | 9.55% (inactive) | -6.08% (inactive)
2 | Cc1ccc(S(=O)(=O)C2(C(=O)Nc3cccnc3)CC2)cc1 | 579 | 8.8% (inactive) | 14.7% (inactive) | 93.3 | -126% (inactive) | 98.8 | -0.573 (inactive) | -2.5e-05 (inactive) | 0.00528 (inactive) | 9.66% (inactive) | 28.7% (inactive)
3 | Cc1nc(SCc2ccc(Br)cc2)[nH]c(=O)c1C | 755 | 0.8% (inactive) | -11.8% (inactive) | 76.4 | -44.8% (inactive) | 117 | -0.452 (inactive) | -2.5e-05 (inactive) | 0.00691 (inactive) | 3.06% (inactive) | 29.5% (inactive)
4 | CCOC(=O)N1CCN(C(=O)c2ccc(CS(=O)(=O)c3ccc(OC)cc3)o2)CC1 | 516 | 2% (inactive) | -23.5% (inactive) | 90.7 | 8.5% (inactive) | 133 | -0.39 (inactive) | 2.2e-05 (inactive) | 0.0059 (inactive) | 14.8% (inactive) | 23.8% (inactive)
5 | COc1ccc(C2C=C(c3ccccc3)Nc3ncnn32)cc1 (stereo not drawn) | 558 | -20.9% (inactive) | -12.6% (inactive) | 105 | -15.1% (inactive) | 110 | -0.0904 (active) | 4.2e-06 (inactive) | 0.00603 (inactive) | 5.64% (inactive) | -14.5% (inactive)
6 | CC(=O)NC1(C(F)(F)F)NC(=O)N(CC(C)C)C1=O (stereo not drawn) | 359 | 4% (inactive) | -8.3% (inactive) | 97.6 | -30.2% (inactive) | 101 | -0.5 (inactive) | 2e-05 (inactive) | 0.00596 (inactive) | -14.7% (inactive) | 14% (inactive)
7 | Cc1cccc(C)c1NC(=O)c1cc(S(=O)(=O)N2CCOCC2)ccc1F | 341 | 10.3% (inactive) | -3.7% (inactive) | 56.5 | -213% (inactive) | 80.9 | -0.302 (inactive) | -1e-05 (inactive) | 0.00325 (inactive) | 11.2% (inactive) | 26.3% (inactive)
8 | CN(C)c1ccc(C=Nc2ccc(N(C)C)cc2)cc1 | 345 | 3.4% (inactive) | -8.7% (inactive) | 106 | 14.2% (inactive) | 118 | -0.512 (inactive) | -3.7e-05 (inactive) | 0.00615 (inactive) | -5.99% (inactive) | -19% (inactive)
9 | COc1ccc(-c2c(=O)n(OCc3ccccn3)c3ccccc3[n+]2[O-])cc1OC | 398 | 3.3% (inactive) | -10.4% (inactive) | 104 | -22.9% (inactive) | 110 | -0.385 (inactive) | -3.7e-09 (inactive) | 0.00593 (inactive) | -2.61% (inactive) | -16.8% (inactive)
10 | CN(C)S(=O)(=O)c1ccc(S(=O)(=O)N(Cc2ccco2)Cc2ccccc2Cl)cc1 | 478 | 4% (inactive) | 0.8% (inactive) | 98.9 | -58.4% (inactive) | 99.8 | -0.523 (inactive) | 8.8e-06 (inactive) | 0.00696 (inactive) | 4.31% (inactive) | 53.4% (active)
11 | COC(=O)CCC(=O)Nc1ccc(OC)cc1 | 418 | 0% (inactive) | -15.3% (inactive) | 108 | 31.8% (inactive) | 101 | -0.51 (inactive) | -5.9e-05 (inactive) | 0.00654 (inactive) | 8.73% (inactive) | 19.4% (inactive)
12 | Cc1cccc(OCc2nc(C#N)c(NCCN(C)C)o2)c1 | 628 | -2.9% (inactive) | -1.8% (inactive) | 102 | -27.6% (inactive) | 105 | -0.514 (inactive) | -3.5e-05 (inactive) | 0.00503 (inactive) | 9.05% (inactive) | 28.8% (inactive)
13 | CC1CCN(c2oc(-c3cccc4ccccc34)nc2C#N)CC1 | 610 | -8.2% (inactive) | 1.2% (inactive) | 102 | -112% (inactive) | 101 | -0.0453 (active) | -6.6e-07 (inactive) | 0.00364 (inactive) | -40.5% (inactive) | -95.3% (inactive)
14 | CCOc1ccc(S(=O)(=O)Nc2ccc(Cl)cn2)c(C)c1C | 536 | -35.7% (inactive) | 20.2% (inactive) | 87.4 | -43.3% (inactive) | 101 | -0.475 (inactive) | -3e-05 (inactive) | 0.00637 (inactive) | 4.93% (inactive) | 26.8% (inactive)
15 | CCOC(OCC)P(=O)(C(C)C)C(C)C | 491 | 6% (inactive) | -0.1% (inactive) | 93.4 | -53.6% (inactive) | 134 | -0.443 (inactive) | 4e-05 (inactive) | 0.00549 (inactive) | 17.5% (inactive) | 17.3% (inactive)
16 | CCCCCC(=O)N(CN1C(=O)CCC1=O)c1ccccc1 | 806 | 5.4% (inactive) | -9.8% (inactive) | 100 | 21.6% (inactive) | 111 | -0.283 (inactive) | -4e-05 (inactive) | 0.00618 (inactive) | 9.92% (inactive) | 13.3% (inactive)
17 | COc1cc(C(Nc2ccc3c(c2)OCO3)C(=O)NC2CCCCC2)cc(OC)c1OC (stereo not drawn) | 835 | -10.7% (inactive) | 12.3% (inactive) | 88.5 | -35.2% (inactive) | 121 | -0.63 (inactive) | -3e-05 (inactive) | 0.00532 (inactive) | 14.6% (inactive) | 28.3% (inactive)
18 | CC1CCCCN1CCNC(=O)C1CCN(S(=O)(=O)c2cccc3cccnc23)CC1 (stereo not drawn) | 450 | -0.8% (inactive) | 5.9% (inactive) | 72.5 | -54.5% (inactive) | 105 | -0.522 (inactive) | -4e-05 (inactive) | 0.00613 (inactive) | 6.15% (inactive) | 39.6% (inactive)
19 | CCOc1ccccc1N1C(=O)c2ccc(C(=O)Nc3cccnc3)cc2C1=O | 594 | 0.8% (inactive) | 1.8% (inactive) | 105 | -38.7% (inactive) | 109 | -0.482 (inactive) | 1.2e-05 (inactive) | 0.00693 (inactive) | 11.8% (inactive) | 21% (inactive)
20 | CCOc1ccc2c(O)csc2c1 | 393 | 2% (inactive) | 7.4% (inactive) | 109 | 7.7% (inactive) | 103 | -0.371 (inactive) | -4.2e-05 (inactive) | 0.0033 (inactive) | 8.13% (inactive) | 10.6% (inactive)
21 | O=C(CSc1nnc(Cn2c(=O)sc3ccccc32)n1-c1ccccc1)Nc1nccs1 | 645 | 1.8% (inactive) | 9.1% (inactive) | 110 | -7.4% (inactive) | 104 | -0.58 (inactive) | -2.9e-05 (inactive) | 0.00712 (inactive) | 2.86% (inactive) | 16.4% (inactive)
22 | CCc1nn(CC(=O)NCCCN2CCc3ccccc3C2)c(=O)c2cc3sccc3n12 | 811 | -6.4% (inactive) | 5.9% (inactive) | 138 | -64% (inactive) | 116 | -0.602 (inactive) | 9.3e-06 (inactive) | 0.00659 (inactive) | 2.67% (inactive) | 50.9% (active)
23 | COc1ccc(CNC(=O)CCc2nc(-c3ccccc3F)no2)c(OC)c1 | 354 | 1.7% (inactive) | 19.9% (inactive) | 98 | 37.2% (inactive) | 86.3 | -0.378 (inactive) | -2e-05 (inactive) | 0.00384 (inactive) | 8.05% (inactive) | 0.538% (inactive)
24 | CC(=O)NCc1cccc(CNC(C)=O)n1 | 652 | 9.2% (inactive) | -29% (inactive) | 109 | -92.7% (inactive) | 101 | -0.432 (inactive) | -2.5e-05 (inactive) | 0.00626 (inactive) | 12% (inactive) | 14.4% (inactive)
25 | O=C(CSc1nnc(-c2cccs2)o1)NCC1CN(Cc2ccccc2)CCO1 (stereo not drawn) | 669 | 7.8% (inactive) | 4.9% (inactive) | 92.2 | -87.4% (inactive) | 140 | -0.607 (inactive) | -6.7e-06 (inactive) | 0.00563 (inactive) | -0.491% (inactive) | -12.1% (inactive)
26 | COc1ccccc1-c1nnc(SCC(=O)N2CC(C)CC(C)C2)o1 (stereo not drawn) | 351 | 11.1% (inactive) | -3.7% (inactive) | 112 | 28% (inactive) | 94.8 | -0.411 (inactive) | -5.2e-05 (inactive) | 0.00365 (inactive) | 21.4% (inactive) | 29.2% (inactive)
27 | CC(=O)Nc1sc2c(c1C#N)CCCCC2 | 349 | 0.8% (inactive) | 12.1% (inactive) | 78.3 | -76.6% (inactive) | 115 | -0.396 (inactive) | -5.5e-05 (inactive) | 0.00723 (inactive) | -1.89% (inactive) | -4.1% (inactive)
28 | Cc1cc2c(c(=O)n1C)C(Cc1ccccc1)C(C#N)=C(N)O2 (stereo not drawn) | 620 | -20.7% (inactive) | 24.9% (inactive) | 99.1 | -61.8% (inactive) | 117 | -0.322 (inactive) | -3.8e-05 (inactive) | 0.00445 (inactive) | 9.72% (inactive) | 14.5% (inactive)
